According to PubChem BioAssay (NCI):
Compounds without any hit were thinned out: in the full panel of roughly 83,000, 20% have a hit.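 Compound tested at a single concentration for 48 hours in 96-well plates; a percent growth value below 10 was scored as active.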 A number with no mark means an inactive call. Active and inactive are the calls of the source.

tested on: MDA-MB-231 breast; assay: NCI-60 one-dose screen, 48 h (100 = growth as untreated, 0 = no growth, -100 = all killed); conditions: 10 µM unless noted

Row | Compound | growth
1 | CC(=O)Oc1ccc(CCN2C(=O)CSC2=S)cc1 | 64.4%
2 | COc1cc(/C=N/n2cnc3oc(-c4ccccc4)cc3c2=N)cc(CN2CCOCC2)c1O | 51.4%
3 | CCOC(=O)/C=c1\sc2n(c1=O)C1C(NN=2)N(CC)C(=O)N1CC (centres undefined) | 66.8%
4 | CN(C)c1ccc(/C=N/Nc2nc(N/N=C/c3ccc(N(C)C)cc3)nc(N3CCOCC3)n2)cc1 | 99.5%
5 | COc1cc2oc(-c3cccc(NC(=O)c4cc(NC(=O)[C@H](C)NC(=O)OC(C)(C)C)ccc4C)c3)cc(=O)c2c(OC)c1OC | 65.1%
6 | CN1CCN(Cc2ccc(NC(=O)c3cncc(C#Cc4cnc5ccc(NC6CCOCC6)nn45)c3)cc2C(F)(F)F)CC1 | -71.9% (active)
7 | O=C(Nc1ccc(Cl)cc1)Nc1nc2ccc([N+](=O)[O-])cc2s1 | -17.5% (active)
8 | CCCCCCNC(=O)Oc1ccc(/C(=C(/C)c2ccc(OC)cc2)c2ccc(OCCN3CCCC3)cc2)cc1 | 65.7%
9 | O=c1c2ccccc2nc(COc2ccccc2)n1/N=C/C=C/c1ccccc1 | 93.4%
10 | CCCCCc1ccc(S(=O)(=O)N(C(C)=O)c2cccc(-c3csc(N(CCN4CCN(C)CC4)C(C)=O)n3)c2)cc1 | 4.58% (active)
11 | O=C(NNc1nc2cc(F)c(F)cc2n2cccc12)c1ccncn1 | 36.4%
12 | O=C(CCCCCCN1CC(=O)N2[C@@H](c3cccc(Cl)c3)c3[nH]c4ccccc4c3C[C@H]2C1=O)NO | 39.5%
13 | O=C(/C=C/c1cn(-c2ccccc2)nc1-c1ccc(Cl)cc1)c1cc2ccccc2oc1=O | 55%
14 | COc1cc(/C=C/C(=O)c2ccc(NC(=O)COc3cccc4cccnc34)cc2)cc(OC)c1OC | 73.7%
15 | O=C(Nc1cccc(Cl)c1)Nc1nc2ccc([N+](=O)[O-])cc2s1 | -9.3% (active)
16 | O=C(NNc1nc2cc(F)cc(F)c2n2cccc12)c1ccncn1 | 32.2%
17 | C[C@H]1[C@H](C)CC[C@]2(COC(=O)c3cccnc3)CC[C@]3(C)C(=CC[C@@H]4[C@@]5(C)CCCNC(C)(C)[C@@H]5CC[C@]43C)[C@H]12 | 79.3%
18 | CN1CCN(c2ccc(NC(=O)Nc3ccc4c(ccn4-c4cccc(C(N)=O)n4)c3)cc2C(F)(F)F)CC1 | 74.8%
19 | COc1ccc(OC)c([C@H]2c3[nH]c4ccccc4c3C[C@H]3C(=O)N(CCCCCCC(=O)NO)CC(=O)N23)c1 | 82.3%
20 | CS(=O)c1nccc(-c2c(-c3ccc(F)c(OCc4ccccc4)c3)nc3sccn23)n1 (centres undefined) | 93.8%

Row | Compound | growth
21 | CC(=O)NC(C)(C)C(=O)N1CCC[C@H]1C(=O)NC(C)(C)C(=O)N[C@@H](C)C(=O)NC(C)(C)C(=O)N[C@@H](C)C(=O)N[C@@H](CCC(N)=O)C(=O)NC(C)(C)C(=O)N[C@H](C(=O)NC(C)(C)C(=O)NCC(=O)N[C@@H](CC(C)C)C(=O)NC(C)(C)C(=O)N1CCC[C@H]1C(=O)N[C@H](C(=O)NC(C)(C)C(=O)NC(C)(C)C(=O)N[C@@H](CCC(N)=O)C(=O)N[C@@H](CCC(N)=O)C(=O)N[C@H](CO)Cc1ccccc1)C(C)C)C(C)C | 77.7% [4.25 µM]
22 | C=C(C)[C@@H]1CC[C@]2(C(=O)NCCCN(CCC#N)CCC#N)CC[C@]3(C)[C@H](CC[C@@H]4[C@@]5(C)CCC(=O)C(C)(C)[C@@H]5CC[C@]43C)[C@@H]12 | 99.4%
23 | O=C(CN1C(=O)S/C(=C\c2ccccc2)C1=O)Nc1ccc(C(=O)/C=C/c2cc3ccccc3nc2Cl)cc1 | 90.2%
24 | N#Cc1c(-c2cccs2)cc(-c2cnccn2)nc1SCC(=O)NNC(=S)Nc1ccc(F)cc1 | 94.5%
25 | CN1CCN(c2nc(-c3cnc4ccccc4n3)cc3ccccc23)CC1 | 71.4%
26 | Cc1cc(O)c(=O)cc2c1C[C@H]1CC(C)(C)/C=C/C[C@]3(C)Oc4cc(=O)c(O)cc(C)c4C[C@H]3C[C@H](O)[C@@]1(C)O2 | 17.4%
27 | CC(C)=CCC[C@](C)(O)[C@H]1CC[C@]2(C)[C@@H]1CC[C@@H]1[C@@]3(C)CCC(NC(=O)c4ccccc4C(=O)O)C(C)(C)[C@@H]3CC[C@]12C (some centres undefined) | 82.6%
28 | CN1CCN(c2ccc3c(C(N)=O)c(NC(=O)c4ccc(C(C)(C)C)cc4)sc3c2)CC1 | 90.6%
29 | COc1ccc(-c2nc(SCC(C)C)nc(N/N=C\c3cccc([N+](=O)[O-])c3)c2C#N)cc1 | 30.5%
30 | Cc1cc(F)cc(NS(=O)(=O)c2ccc(-c3cnc(C4CC4)o3)cc2)c1 | 30.5%
31 | C/C(=N\NC(=O)CSc1nc2sc3c(c2c(=O)n1-c1ccccc1)CCC(C)C3)c1ccc(Cl)cc1 (centres undefined) | 39.8%
32 | COc1ccc(NC(=O)[C@H](C)N)cc1C(=O)Nc1cccc(-c2cc(=O)c3c(OC)c(OC)c(OC)cc3o2)c1 | 62.3%
33 | CC[C@H](C)[C@H]1NC(=O)[C@@H]([C@H](O)C(C)C)NC(=O)[C@@H](C)N(C)C(=O)[C@H](C)N(C)C(=O)[C@H](CC(C)C)NC(=O)[C@H](CC(C)C)N(C)C(=O)[C@H](C)N(C)C1=O | 8.22% (active)
34 | IP(CCCSc1n(Cc2ccc3ccccc3c2)c(-c2ccccc2)c(-c2ccccc2)[n+]1Cc1ccc2ccccc2c1)(c1ccccc1)(c1ccccc1)c1ccccc1 | 32.5%
35 | N/C(=N\OC(=O)CSc1nc2ccccc2s1)c1ccc(Cl)cc1 | 92%
36 | CC(=O)NC(C)(C)C(=O)N[C@@H](C)C(=O)NC(C)(C)C(=O)N[C@@H](C)C(=O)NC(C)(C)C(=O)N[C@@H](C)C(=O)N[C@@H](CCC(N)=O)C(=O)NC(C)(C)C(=O)N[C@H](C(=O)NC(C)(C)C(=O)NCC(=O)N[C@@H](CC(C)C)C(=O)NC(C)(C)C(=O)N1CCC[C@H]1C(=O)N[C@H](C(=O)NC(C)(C)C(=O)NC(C)(C)C(=O)N[C@@H](CCC(N)=O)C(=O)N[C@@H](CCC(N)=O)C(=O)N[C@H](CO)CC1CCCCC1)C(C)C)C(C)C | 55.3% [5 µM]
37 | CCOC(=O)C1=C(C)Nc2nnc(Nc3ccccc3)n2C1c1ccccc1 (centres undefined) | 65.7%
38 | COc1cc(OC)c(S(N)(=O)=O)cc1C(=O)/C=C/c1ccccc1 | 10.3%
39 | CCOC(=O)/C(F)=C/C1CC1C1CCCCC1 (centres undefined) | 98.6%
